We go through 40 sequences from the OligoGym collection.
Note: reference of the scale not given here.

For one assay, the target named is OSBPL11. In words: pooled miR-30 sensor sort-seq; sequence = guide strand. The following applies: shRNA.
TTGACTTGGTCTCCTCTGCGAT returned a sensor-assay potency score (higher = more potent) of -0.7.

The sequence TTTACCACTTTGGTCTTGCTGC displayed a sensor-assay potency score (higher = more potent) of -0.424.

On to TTGTGCTTTACTTCAGCTGTAA, for which the sensor-assay potency score (higher = more potent) is -0.271.

The sequence TATCTGAAGTCTGCTAACCCAG came in with a sensor-assay potency score (higher = more potent) of -1.27.

TTTACTTCAGCTGTAACCCGAT: the sensor-assay potency score (higher = more potent) was determined as 0.406.

Regarding TATACTTCATTAAATAGCCATA, the sensor-assay potency score (higher = more potent) is -1.62.

TAAATTAGTTCTTTTGCTCAGT had a sensor-assay potency score (higher = more potent) of -0.186.

Sequence AATAGCTTCAGTATGATGCTGT gave a sensor-assay potency score (higher = more potent) of 0.478.

The target in another assay is OSBPL2. The description is as above. The following applies: shRNA.
The sequence TCTAAGTCAATCATTCCCGTGA registered a sensor-assay potency score (higher = more potent) of 0.725.

For the sequence TTGAAGGCGATTGGCATCGTGA, the sensor-assay potency score (higher = more potent) was -0.348.

For the sequence TTCAGGATGGTCCACACGCTGA, the sensor-assay potency score (higher = more potent) is -1.77.

On to TTGAATGTGTCCTTCCACCTTG, for which the sensor-assay potency score (higher = more potent) is -0.0307.

Regarding TTCTCTCTGCTTCTCCTCCAGC, the sensor-assay potency score (higher = more potent) is -1.

In turn, TTTTGTCTTGAATGTGTCCTTC returned a sensor-assay potency score (higher = more potent) of 0.333.

TAAATCTGAATCCTAAATCTTC showed a sensor-assay potency score (higher = more potent) of -0.577.

As to TTTTTGTCTTGAATGTGTCCTT, the sensor-assay potency score (higher = more potent) is 0.356.

The sequence TAGAATTACATCCTTGATCAGG registered a sensor-assay potency score (higher = more potent) of -0.471.

Sequence TTAATTAGAATTACATCCTTGA showed a sensor-assay potency score (higher = more potent) of 1.08.

In turn, TTTAAAATCTCCACTGTCCCAT showed a sensor-assay potency score (higher = more potent) of -0.254.

TTTGTTTTTGTCTTGAATGTGT registered a sensor-assay potency score (higher = more potent) of 0.222.

Another assay concerns the target OSBPL3. The description is as above. The following applies: shRNA.
TTCTTGATGACAATCTCTCCAT returned a sensor-assay potency score (higher = more potent) of -0.313.

TATAGTATTGCTCGTAGCCTTT showed a sensor-assay potency score (higher = more potent) of -1.22.

Sequence TGAAGCTATAGTATTGCTCGTA came in with a sensor-assay potency score (higher = more potent) of -0.222.

Sequence TTCATCTCTGGAGTTTTCGGAT had a sensor-assay potency score (higher = more potent) of -0.271.

With TTCTTCTCCGGGACTTCGCTTC, the sensor-assay potency score (higher = more potent) is 0.0582.

As to TTCTTTACAGACATCACTGAGA, the sensor-assay potency score (higher = more potent) was found to be 0.168.

With TACATTCATATAAACAATCAGG, the sensor-assay potency score (higher = more potent) is -0.979.

TAAATCGAGTGTCAGTAGGTGG registered a sensor-assay potency score (higher = more potent) of -1.06.

The sequence TTGCTCTCCATACACAGGCAGA had a sensor-assay potency score (higher = more potent) of -1.4.

Regarding TCTACTTTCATTAGAAAGCTGA, the sensor-assay potency score (higher = more potent) is -0.307.

TAGAAGAATCTCTTATGCCAGC displayed a sensor-assay potency score (higher = more potent) of -0.865.

TTGGAGATAACAGAACTTCCTG: the sensor-assay potency score (higher = more potent) was 0.0622.

In the next assay the target is OSR1. Described as above. The note with it: shRNA.
ATATCTGTGGTCTCGCAGGTGG yielded a sensor-assay potency score (higher = more potent) of -0.964.

AATATATCTGTGGTCTCGCAGG: the sensor-assay potency score (higher = more potent) is -1.37.

For TAGGTTGTAGGACTTGGTGAAG, the sensor-assay potency score (higher = more potent) was -1.09.

TTGTAGGACTTGGTGAAGTGGC showed a sensor-assay potency score (higher = more potent) of -0.656.

Regarding TTTGGAGTGAATATATCTGTGG, the sensor-assay potency score (higher = more potent) was -0.758.

TTGGAGTGAATATATCTGTGGT came in with a sensor-assay potency score (higher = more potent) of 0.0172.

TTTCCCACACTCTTGACACTTG yielded a sensor-assay potency score (higher = more potent) of -0.209.

As for TAGGACTTGGTGAAGTGGCGGC, the sensor-assay potency score (higher = more potent) turned out to be 0.00529.
